Pf growth 48h – inhibits P. falciparum growth in the first generation, 48 h; 310,000 tested, 5.9% active; P. falciparum luciferase growth in erythrocytes, 48 h; AID 504832; Potency, µM (highest dose often 28.7 µM), without a hit: at the top dose activity change, negative = inhibition, most hits filed as inhibitors; also: potency is read from the fitted curve at half-maximal effect; % is scaled to controls: 0 for no effect and ±100 for the full control effect
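Luciferase-expressing P. falciparum in infected erythrocytes (2% hematocrit, 0.1% parasitemia final) in RPMI 1640/0.5% Albumax were exposed to compound for 48 hours at 37 C, 5% CO2; growth read as luminescence.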
Cycloheximide cs – counter-screen for Shiga toxin inhibitors: cycloheximide protein synthesis inhibition. cell reporter, cycloheximide protein synthesis inhibition counterscreen. max response, %. 300,000 tested, 12% active; in the data active = max response mostly above about 13%, no sharp cut-off; inactive = mostly below about 14%; also: read at 38.3 µM for the half of the compounds with a filed dose; 0% is about no effect
Pf growth 96h – P. falciparum growth inhibition at 96 hours | P. falciparum luciferase reporter growth, 96 h | AID 504834 | Potency, µM (top dose mostly 28.7 µM), without a hit: top-dose activity change, negative = inhibition, hits mostly inhibitors | 320,000 tested, 6.9% active; also: potency is read from the fitted curve at half-maximal effect; % is scaled to controls: 0 for no effect and ±100 for the full control effect
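Erythrocytes infected with luciferase-expressing P. falciparum were dispensed at 2% hematocrit and 0.05% parasitemia (final), then incubated with compounds 96 hours at 37 C in 5% CO2. Luminescence after detection reagent addition reported growth.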
HCV inhibitor – inhibitors of hepatitis C virus infection; Huh7.5.1 HCVcc-Cre infection, luciferase reporter, 44 h; 340,000 tested, 3.4% active; Potency, µM (top dose mostly 41.8 µM), for the others: top-dose activity change, negative = inhibition, actives largely listed as inhibitors; also: potency is read from the fitted curve at half-maximal effect; % is scaled to controls: 0 for no effect and ±100 for the full control effect
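After 44 h co-culture of compound, cells and HCVcc-Cre (~0.5 moi), substrate is added for 15 min at room temperature and luciferase measured over 15 sec. Cells were seeded at 1,000/well and pre-cultured 4 h.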
AMA1-RON2 inh – inhibitors of Plasmodium falciparum AMA1-RON2 interaction. AlphaScreen AMA1-biotinylated RON2 peptide binding. Potency, µM (doses to about 58.2 µM), inactives show at the highest dose activity change, negative = inhibition, most hits filed as inhibitors. 360,000 tested, 0.2% active. AID 720542;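 also: potency is read from the fitted curve at half-maximal effect; 0% = vehicle wells and -100% = peptide control; nearly all actives have a fitted effect of over 45% in size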
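AMA1 (3D7) with his tag at 25 nM final met compounds first, then biotinylated RON2 peptide at 25 nM; detection used donor plus acceptor beads, 10 µg/mL apiece, read by AlphaScreen after 30 min at room temperature.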
Shiga toxin inh – blocks Shiga toxin action in Vero cells | AID 2315 | inhibition, % at 38.7 µM | Vero cells, Shiga toxin protein synthesis inhibition reporter | 290,000 tested, 9.2% active; in the data active = inhibition mostly above about 28%, no sharp cut-off; inactive = mostly below about 43%; also: 0% is about no effect
Numbers without * were called inactive; ? = inconclusive; nt = no result given; [ ] = another dose, or the depositor's remark. Only some compounds are listed: those with a hit (about 21% of all), similar ones and a draw of the others. Unless noted, calls follow the shape of the dose curve; as a rule, active = well fitted curve in the direction sought with a large enough effect; inconclusive = small, poorly fitted or top-dose-only effect, or another doubt; inactive = no such curve, though single readings can be large; an effect the other way counts as inactive or inconclusive.

SMILES	Pf growth 48h	Cycloheximide cs	Pf growth 96h	HCV inhibitor	AMA1-RON2 inh	Shiga toxin inh
CC(=O)Nc1ccc(NC2=C/C(=N/S(=O)(=O)c3cccs3)c3ccccc3C2=O)cc1	0.15µM*	17	104%	?	-26%	5
O=C(Nc1ccc(Oc2cccnc2)cc1)C1CCN(Cc2ccccc2F)CC1	?	0	5.9µM*	?	3%	-4
CCCn1c(/C=C/c2cc[n+](C)cc2)nc2ccccc21	?	-3	13µM*	-18%	-1%	-6
Cc1oc2c(c1C(=O)N1CCC(C)CC1)C(=O)c1ccccc1C2=O	0.23µM*	1	0.093µM*	?	-6%	16
Cc1csc(NC(=O)c2ccc(Cn3nc(C)c(Br)c3C)o2)n1	?	1	?	10µM*	-3%	-10
Cc1cc(NC(=O)CCC(=O)N(c2ccccc2)C(C(=O)NC2CCCCC2)c2cccs2)no1 (centres undefined)	?	-3	8.3µM*	2%	-5%	-4
O=C(c1ccccc1)c1ccc2n1CC[C@H]2C(=O)O	5%[12.8 µM]	nt	-8%[12.8 µM]	nt	nt	nt
Cc1cc(C(=O)CSc2nc3ccccc3n2CCC#N)c(C)n1Cc1cccs1	?	46*	130%	?	-3%	55*
COc1cc(C=NNC(=O)c2ccccc2-n2cccc2)ccc1O	nt	nt	nt	?	33%	nt
CN(C)S(=O)(=O)c1cc(C(=O)NCc2ccccc2)c(Cl)cc1Cl	-4%	13	47%[1.15 µM]	13µM*	0%	-7
O=S(=O)(c1ccccc1)N1CCN(c2nnc(-c3ccccc3)c3ccccc23)CC1	?	0	4.1µM*	-13%	-2%	-9
Cc1ccc(N)cc1N	19%	nt	?	-4%	-3%	nt
CSc1nc(C(=O)N2CCc3c([nH]c4ccccc34)C2c2ccccn2)cs1 (centres undefined)	0%	-3	18%	-5%	-18%	-4
CN1CCN(c2ccc(CNC(=O)C3Cc4c(-c5ccc(Cl)cc5)ccnc4O3)cc2)CC1 (centres undefined)	nt	nt	nt	nt	2%	nt
CC(C)CNC(=S)N(CCO)Cc1cc2cc3c(cc2[nH]c1=O)OCO3	-21%	-1	?	3%	0%	-13
Cc1ccc(OCn2c(=O)sc3ccccc32)cc1	48%	47*	nt	6%	39%	65*
COc1ccc(S(=O)(=O)NC(=O)C2(C)CCN2C(=O)C2CC2)cc1 (centres undefined)	nt	nt	nt	nt	-6%	nt
Cc1ccc(Cn2ncc3c(N4CCN(c5ccccc5C)CC4)ncnc32)cc1	13µM*	2	?	?	-6%	-4
O=C(O)c1cccc(NC(=O)c2ccc3c(c2)C(=O)N(C2CCCCC2)C3=O)c1	14%	44*	33%	25%	-3%	108*
Cc1ccc2oc(C(=O)NC3CCS(=O)(=O)C3)c(C)c2c1 (centres undefined)	53%	30*	95%	-18%	-15%	35*
Clc1ccccc1CN1CCNCC1	21%	-2	8.3µM*	-14%	-3%	-25
O=C(COC(=O)C1CCN(c2ccc(C(F)(F)F)cn2)CC1)NCc1ccccc1	20%	nt	-12%	28%	-1%	nt
CC(C)(CO)NC(=O)c1ccc2c(c1)C(=O)c1ccccc1-2	nt	51*	-22%	-3%	-5%	86*
O=C(OCC(=O)N1N=C(c2ccc(Cl)cc2)CC1c1ccco1)c1cccnc1 (centres undefined)	nt	nt	nt	9%	11%	nt
CC(NC(=O)C1CCC(CNS(=O)(=O)c2ccc3c(c2)C(C)(C)C(=O)N3C)CC1)c1ccccc1 (centres undefined)	-22%	-2	7%	?	0%	8
SMILES	Pf growth 48h	Cycloheximide cs	Pf growth 96h	HCV inhibitor	AMA1-RON2 inh	Shiga toxin inh
O=C(CSc1nnnn1C1CCCC1)Nc1ccccc1N1CCOCC1	-28%	-2	42%	-10%	-2%	21
COc1c(C)cccc1C(=O)NCc1ccc2c(c1)OCO2	-7%[0.00184 µM]	1	?	-1%	-5%	-1
O=C(NCCc1ccccc1)C(=O)NCC1OCCCN1S(=O)(=O)c1cc(F)ccc1F (centres undefined)	?	0	?	nt	0%	-20
O=C(Nc1cccc2[nH]c([C@H]3C[C@H](O)[C@@H](CO)O3)nc12)NC(c1ccccc1)c1ccccc1	nt	nt	nt	nt	-7%	nt
CCC(C)(C)n1nnnc1C(c1cc2cc(C)cc(C)c2[nH]c1=O)N1CCN(Cc2ccc3c(c2)OCO3)CC1 (centres undefined)	nt	0	0.52µM*	23%	37%	2
Cc1c(NC(=O)CN2CCN(c3ccc(O)cc3)CC2)c(=O)n(-c2ccccc2)n1C	?	-1	6.6µM*	6%	1%	-13
COc1ccccc1-c1c(C)nn2c(N3CCC(C)CC3)cc(C)nc12	?	-1	?	10µM*	7%	-6
CCN1C(=O)/C(=C/C=C2/CCCN2C)OC1=S	91%	28*	10%	-13%	-5%	46*
CC1(C(=O)Nc2ccc3c(c2)OCO3)CCN1C(=O)C1CCCCC1 (centres undefined)	nt	nt	nt	nt	-4%	nt
[O-][n+]1ccccc1/C=C/c1ccccc1	nt	nt	nt	10%	-2%	nt
O=c1c2ccccc2sn1-c1cc(S(=O)(=O)N2CCOCC2)ccc1N1CCOCC1	3.7µM*	-3	10%	?	16%	-17
O=C(Nc1ccc(Oc2cccnc2)cc1)C1CCCCN1Cc1ccc(CO)o1 (centres undefined)	-15%	-3	17%	-9%	4%	-3
O=C(NCc1ccccc1)N(Cc1cc2cc3c(cc2[nH]c1=O)OCCO3)CC1CCCO1 (centres undefined)	nt	-2	8.3µM*	10%	-4%	-16
CCC(=O)N1CCc2cc(S(=O)(=O)CCC(=O)N3CCN(c4ccc(Cl)cc4)CC3)ccc21	?	-2	22%	10µM*	-8%	7
Cc1cc(C)nc(N/N=C/c2cccc(Cl)c2)n1	32%	18*	7%	-5%	73%	49
CCOC(=O)C1(CCc2ccccc2)CCN(Cc2cccc3cnccc23)CC1	?	-1	7.4µM*	10µM*	-20%	-3
CCOc1ccc(NC(=O)CN(C)C(=O)c2cc3c(s2)CCC(C)C3)cc1OCC (centres undefined)	?	nt	?	?	-10%	nt
